Reference: ChEMBL document CHEMBL4513216, “Probing the Open Global Health Chemical Diversity Library for Multistage-Active Starting Points for Next-Generation Antimalarials” (ACS Infect Dis, 2020)
Screen size: about 69,000 compounds; about 8,600 (12%) showed an effect of 50% or more. Shown is part of a subset that was picked to be rich in strong results.

What follows are compounds tested on Plasmodium berghei (assay: Screen against P. berghei liver stage (PbLuc), transformed with Luciferase, at 10uM). Details: tested at 10 uM.
Format: functional, HepG2

| SMILES | INHIBITION |
| --- | --- |
| Cc1cc(C)n(CC2CCCCN2C(=O)c2ccc3c(c2)OCO3)n1 (centres undefined) | 5.97% |
| Cc1nnc(NC(=O)C(C)n2ncc(Br)c2C)s1 (centres undefined) | 50.2% |
| COc1cccc(C(=O)N2CCN(C(=O)CCCn3ccnc3)CC2)c1 | 40.9% |
| Cc1nc(-c2nnc[nH]2)sc1C(=O)N1CCCC1CC(C)(C)C (centres undefined) | -10.2% |
| COCCNc1c(-c2ccc(C)cc2)c(=O)c1=O | 25.3% |
| Cc1cc2nc(C(C)C)cc(NCCc3ccncc3)n2n1 | 34% |
| c1ncn(CC2CCCN(Cc3csc(-c4ccsc4)n3)C2)n1 (centres undefined) | -12.2% |
| CCc1ccccc1CNC(=O)CNC(=O)C(C)(C)C | -11.5% |
| CCNC(=O)NC(=O)CSC(C)c1ccccc1F (centres undefined) | -32.3% |
| CNc1nccnc1C1CN(C(=O)c2cc[nH]n2)CCO1 (centres undefined) | -22.5% |
| CC(C)c1nsc(N2CCOC3(CCCC3)C2)n1 | -10.3% |
| CNC(=O)COC(=O)c1ccn(-c2ccc(Cl)c(Cl)c2)n1 | 35.7% |
| CCc1cc(NCCCNS(C)(=O)=O)nc(-c2ccncc2)n1 | 15.2% |
| Cc1cnccc1N1CCCN(C(=O)CCCn2ccnc2C)CC1 | -2.48% |
| CCn1nc(C)c(NC(=O)CN2CCC(c3ccccc3Cl)C2)c1C (centres undefined) | 48.2% |
| CCCc1nc(C)c(C(=O)NCCN2CCOCC2)s1 | -65.3% |
| CC(C)(CN1CCC2(CCCNC2)C1)N1CCOCC1 (centres undefined) | -41.8% |
| Cc1ccc(NC(=O)N2CCCC(N(C)C)C2)c(Br)c1 (centres undefined) | 15.1% |
| Cc1cnc(N)c(C(=O)C2CCN(C(=O)c3cnc(C)cn3)CC2)c1 | -20.2% |
| COCc1cc(CNc2cnn(CC(F)F)c2)ccc1OC | 38.2% |
| COc1cc(-n2cccc2)c(Cl)cc1C(=O)NS(C)(=O)=O | 23.7% |
| COc1nc2ccccc2cc1C1CC(=O)Nc2n[nH]c(C3CCC3)c21 (centres undefined) | -1.7% |

| SMILES | INHIBITION |
| --- | --- |
| CN1CCC(NC(=O)Nc2cnn(-c3ccccc3Cl)c2)CC1 | -10.1% |
| CCS(=O)(=O)N1C[C@@H](OCc2ccccn2)[C@@H]2OCCC[C@@H]21 | 16.6% |
| Cc1cccc(NC(=O)C2CSc3ncc(C)c(=O)n3C2)n1 (centres undefined) | 6.83% |
| N#CCCCS(=O)(=O)N1CCC(CSc2ccccc2)C1 (centres undefined) | -18.7% |
| Cc1cc(C(F)(F)F)nn1CCCNC(=O)C1CCN(S(C)(=O)=O)CC1 | 0.87% |
| CCOc1ccc(Cl)c(C(=O)N2CCCN(CC(N)=O)CC2)n1 | 47% |
| CC(C)(C)C1SCC(=O)Nc2c1c(O)nn2C1CCCC1 (centres undefined) | 48% |
| CC(=O)Nc1sccc1C(=O)C(C)(C)C | 77.7% |
| Cc1nnc(CN(Cc2ccco2)Cc2cccc3c2OCO3)n1C | -16.4% |
| CN(Cc1cnn(C)c1)C(=O)NCCc1ccc2c(c1)OCO2 | -24.75% |
| COc1cccc(CC(=O)N2CCc3nc(C(N)=O)sc3CC2)c1 | -16.9% |
| C[C@@H]1CN(c2ccc(Cl)cn2)CC[C@@]1(O)C1CCOCC1 | 17.215% |
| Cc1ccc(Oc2nccnc2C2CCN(C(=O)C(C)(C)N)CC2)cc1 | 33.7% |
| Cc1ccc2c(c1)C1(CCNCC1)CC2NCCO (centres undefined) | 55.7% |
| c1ccc(Cc2noc(CN3CCCC3Cn3cccn3)n2)cc1 (centres undefined) | 1.78% |
| CCOc1ccc(NC(=O)NCC(C)(O)c2cccs2)cc1 (centres undefined) | 40.6% |
| CC(=O)Nc1cccc(CN2CCN(C3=NCC(C)(C)S3)CC2)c1 | 42.1% |
| CCc1n[nH]c(C2CN(CCCS(C)(=O)=O)CCO2)n1 (centres undefined) | 9.14% |
| Clc1ccccc1CCN1CCN(c2ccc3nncn3n2)CC1 | 72.8% |
| NS(=O)(=O)CCN1CCN(c2ccccc2O)CC1 | -24.7% |
| CCCN(Cc1ccccc1O)S(=O)(=O)N(C)CC | -58% |
| Cc1cc(C)c(CNC(=O)NCCNc2cnccn2)c(=O)[nH]1 | 73% |

| SMILES | INHIBITION |
| --- | --- |
| c1cnc(N2C[C@H]3CCN(CCN4CCCC4)C[C@H]3C2)cn1 | 57.5% |
| Cc1nc(-c2ccc(S(=O)(=O)N3CCSC3)cc2)co1 | 39.6% |
| CCCc1nc(N2CCSCC2)c2c(n1)c(C)nn2CC | -3.47% |
| CCc1nnc(CN(C)c2nccc(N3CCCC(O)C3)n2)o1 (centres undefined) | 42.1% |
| Cc1cnc(CN2CC=C(c3c[nH]c4ncccc34)CC2)o1 | 44.9% |
| O=C(C1CCCO1)N1CCC2(CC1)COCCN(Cc1ccncc1)C2 (centres undefined) | 5.44% |
| COc1cccc2c1OCC(NCCc1cnn(-c3ccccc3)c1)C2 (centres undefined) | 77.6% |
| CN(Cc1ccccc1)c1ncccc1CNC1CN2CCC1CC2 (centres undefined) | 62.6% |
| O=C(CCc1cccnc1)N1CCC2(CCN(CC3CCCC3)C2)C1 (centres undefined) | -7.2% |
| O=C1CC(c2ccncc2)C2(CCN(C(=O)c3ccnnc3)CC2)N1 (centres undefined) | 41.6% |
| Cc1cn(-c2ccccc2)nc1NS(=O)(=O)c1ccc(C(=O)O)cc1F | -20% |
| CC(O)CNCc1ccc(OCc2ccc3c(c2)OCCO3)cc1 (centres undefined) | 72.6% |
| Cn1cccc1C(=O)N1CCC2(CCCN2Cc2ccccc2)CC1 | 45.3% |
| Fc1cnc(N2CCO[C@H]3CN(CC4CCC4)C[C@H]32)nc1 | 12.2% |
| CN(C)CCN1CCN(C(=O)c2ccn(C)c(=O)c2)CC1 | -7.31% |
| CN1CC(=O)N(c2cccc(F)c2)CC12CCN(Cc1cnn(C)c1)C2 (centres undefined) | 18.2% |
| CC(c1ccccc1)N(C)C(=O)CNCCn1cccn1 (centres undefined) | 31.1% |
| CC(C)CCN(CCC(C)C)Cc1nc2c(cnn2C)c(=O)[nH]1 | -11.58% |
| COc1ncccc1C(=O)N1CCCC1c1nc(-c2ccccc2)no1 (centres undefined) | 64.9% |
| CNC(=O)CCc1cc(C2CCCN2S(C)(=O)=O)nc(C)n1 (centres undefined) | 6.33% |
